The whole screen tested about 2,500 compounds, of which fewer than 10 were called active. A selection follows. Unmarked numbers belong to inactive results.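 The calls were made as follows: active = inhibition of at least 30% at 20 µM; inactive = the rest.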

The nature of the assay: colorimetric readout interference by compounds, confirmation, artefact control for Scp-1 inhibitor project, biochemical, single concentration (AID 540313).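 Also: compounds added after enzyme reaction finished so only phosphate colour detection is probed; plate controls were DMSO wells with completed Scp-1 reaction for no effect and substrate wells lacking enzyme for full effect.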 As to conditions: Colorimetric interference counterscreen, malachite green absorbance 630 nm; at 20 µM; hits give high values. In general terms: A counterscreen serves to expose hits that act by an unwanted route or on another target.
With `O=c1c2cc(-c3ccccc3)sc2nc2n1N=C(c1cccs1)CS2`, the apparent inhibition (interference) is -15.6%.
To `O=C(c1ccc(CS(=O)(=O)c2ccccc2)o1)N1CCN(c2ccccc2)CC1` belongs -14.5%.
Next, `Cc1ccc(C(=O)NNC(=O)c2cc3cc4ccccc4nc3s2)cc1`: -12.3%.
To `N#CC1=C(SCc2ccccc2)NC(=O)C(C#N)C12CCCC2` (stereo not drawn) belongs -3.5%; to `COc1cccc2sc(N(CCCN(C)C)C(=O)C(c3ccccc3)c3ccccc3)nc12`, -9.56%; to `CN(c1ccccc1)S(=O)(=O)c1ccc(Cl)c(C(=O)OCC(=O)NCc2ccco2)c1`, -22.8%.
`Nn1cnnc1N/N=C/c1cc([N+](=O)[O-])c(Cl)cc1Cl`: the apparent inhibition (interference) is 2.55%.
To `O=C(COC(=O)/C=C/c1ccc(Br)o1)Nc1cccc(S(=O)(=O)N2CCOCC2)c1` belongs -18.6%; to `Cc1nnc(SCC(=O)Nc2ccc(S(=O)(=O)Nc3ccc(Cl)nn3)cc2)s1`, -18.9%.
Take `O=C(COC(=O)CCC(=O)c1cccs1)NCc1ccco1`: the apparent inhibition (interference) is -8.73%.
To `COCCCNc1nc2ccccc2nc1NS(=O)(=O)c1ccc(F)cc1` belongs -12.6%.
In the case of `O=S(=O)(Nc1ccccc1Cl)c1cccc2nsnc12`, the apparent inhibition (interference) was -11.2%.
To `CC(NC(=O)CC1SC(N)=NC1=O)c1ccccc1` (stereo not drawn) belongs -25.2%; to `O=C(O)c1ccc(N/N=C/c2ccc3ncccc3c2)cc1`, -19.2%; to `ON=C1/C(=N\O)CC2(C/C1=N/O)OCCO2`, -6.8%.
Next, `O=C(Nc1cc(S(=O)(=O)N2CCCCC2)ccc1Cl)C1COc2ccccc2O1` (stereo not drawn): -8.46%; `Cc1nn(-c2cc(Cl)ccc2N)c(=O)c2ccccc12`: -5.43%; `Cc1ccc(CN2CCN(c3ccccc3Cl)CC2)o1`: -14.5%.
To `CN(CC(=O)Nc1cccc(F)c1)C(=O)C1CC(=O)N(CCc2ccccc2)C1` (stereo not drawn) belongs -6.79%; to `COc1ccc(NC(=O)N(C)C[C@H]2Oc3ccc(NC(=O)C4CC4)cc3C(=O)N([C@H](C)CO)C[C@@H]2C)cc1`, -15.3%; to `COc1ccc(Cl)cc1C=CC=NNC(=O)c1ccncc1`, -8.46%.
As for `Cc1ccc(S(=O)(=O)Nc2ccc3c(c2)C(=O)N([C@H](C)CO)C[C@@H](C)[C@@H](CN(C)C(=O)Nc2cccc4ccccc24)O3)cc1`, the apparent inhibition (interference) was -13.6%.
Next, `C=C1c2cccc(OC)c2O[C@H](C(=O)OCC)[C@@H]1CCCCCC`: -7.63%; `COc1cccc(CNS(=O)(=O)c2csc(C(N)=O)c2)c1`: -12.8%; `O=C(Nc1cccc(F)c1)[C@@H]1CCCN1`: -5.98%.
In the case of `O=C(c1ccc2c(c1)OCO2)N1CCNc2ccccc2C1`, the apparent inhibition (interference) was -25.4%.
To `C[C@H](CO)N1C[C@H](C)[C@H](CN(C)C(=O)Nc2ccc(C(F)(F)F)cc2)Oc2c(NC(=O)c3ccncc3)cccc2C1=O` belongs -21.4%.
To `Cc1ccccc1NC(=O)CN1C(=O)N/C(=C\c2cccn2-c2cccc(C(=O)O)c2)C1=O` belongs 6.13%; to `N#Cc1c(-c2cccs2)nc(SCC(=O)c2ccc(Br)cc2)[nH]c1=O`, -20.8%; to `O=C(NNC(=O)c1ccc2ccccc2c1)c1ccc(Cl)cc1`, -9.26%.
To `N#Cc1ccc(C(=O)Nc2cccc3cccnc23)c(F)c1` belongs -4.88%; to `Cc1ccc(S(=O)(=O)Nc2nc(C)cc(-n3nc(C)cc3C)n2)cc1`, -5.43%.
As for `O=C(CN1CCN(S(=O)(=O)/C=C/c2ccccc2)CC1)NC(=O)NCc1ccco1`, the apparent inhibition (interference) is -17.5%.
For `Cc1ccc(Cc2nnc(SCC(=O)Nc3ccc(C)cc3C)[nH]c2=O)cc1`, the apparent inhibition (interference) was -12.9%.
Consider `O=C(Cn1cc(/C=N/NC(=O)c2cccc(C(F)(F)F)c2)c2ccccc21)Nc1ccc(F)cc1`, for which the apparent inhibition (interference) was -10.9%.
Turning to `CC1=NNC(=O)C1CCC(=O)N/N=C\c1cccc(Cl)c1` (stereo not drawn), the apparent inhibition (interference) is -21.4%.
To `CCCc1nc(-c2cc3cc(C)ccc3[nH]c2=O)no1` belongs -14%.
Next, `COc1cccc(NC(C)=[N+](C)CCNS(=O)(=O)c2ccc(Cl)cc2)c1`: -6.24%; `Cc1ccc(N=Cc2c(O)n(-c3nccs3)c(=O)c3ccccc23)c(C)c1`: -22.5%.
To `O=C(CN1CCN(c2ccc(Cl)cc2)CC1)c1ccccc1` belongs -14.5%; to `O=C(Cn1nnc(-c2ccc3c(c2)OCO3)n1)NCc1ccco1`, -12%; to `Cc1cc(/C=C2\SC(=O)N(C)C2=O)c(C)n1-c1cccc(C(=O)O)c1`, -18.6%.
In the case of `Cc1c(CCC(=O)O)c(=O)oc2c(C)c(OCc3ccccc3Cl)ccc12`, the apparent inhibition (interference) was -5.7%.
To `COc1ccc2[nH]c3c(C)c4cc[n+](C)cc4c(C)c3c2c1` belongs -5.15%; to `NC(=O)NC(=O)CSc1nc2cc([N+](=O)[O-])ccc2n1-c1cccc(C(F)(F)F)c1`, -5.7%; to `CCOc1ccccc1/C=c1\sc2nc(-c3ccco3)nn2c1=O`, -22.1%.
Next, `Cc1ccc(/C=C/C(=O)Nc2ccc([N+](=O)[O-])c(NC(=O)/C=C/c3ccc(C)o3)c2)o1`: 2.53%; `COc1ccc(OC)c(NC(=O)CSc2nc(-c3ccccc3)cc(=O)[nH]2)c1`: -14.8%.
Next, `COc1ccc(OCC(=O)NNC(=O)c2ccc(-c3ccccc3)cc2)cc1`: -11.5%.
As for `Cc1c([N+](=O)[O-])c(N)nn1C`, the apparent inhibition (interference) is 2.28%.
Consider `O=C1NN(c2ccccc2)C(=O)/C1=C/c1ccc(-c2cccc(C(=O)O)c2)o1`, for which the apparent inhibition (interference) was 0.06%.
With `COc1ccc(/C=C/C(=O)OCC(=O)NC2CCCCCC2)cc1OC`, the apparent inhibition (interference) was 5.86%.
Take `Cc1ccc(CCCOC(=O)C[N+]2(C)CCCC2)cc1`: the apparent inhibition (interference) is -20%.
Next, `Cc1c(CCC(=O)O)c(=O)oc2cc(OCc3ccc(Br)cc3)ccc12`: -11.7%.
Next, `CC1CCN(c2ccc(S(=O)(=O)Nc3cc(C(=O)O)cc(C(=O)O)c3)cc2[N+](=O)[O-])CC1`: -19.7%; `CC(=O)Nc1ccc(N2C(=O)CCC2=O)cc1C`: -12.9%; `Cn1c(N)c(C(=O)COC(=O)c2ccc3ccccc3c2)c(=O)n(C)c1=O`: -13.1%.
To `N/C(=N\OC(=O)N1c2ccccc2Sc2ccccc21)c1ccc(Br)cc1` belongs -18.1%; to `O=[N+]([O-])c1cc(S(=O)(=O)Nc2cccc(Cl)c2)ccc1N=Nc1c(O)[nH]c2ccccc12`, -15.6%; to `CCOC(=O)C1CCCN(C(=O)CN(c2ccc(OC)cc2)S(=O)(=O)c2c(C)noc2C)C1` (stereo not drawn), -13.4%.
Regarding `C[n+]1ccc(C(=O)NCc2ccccc2)cc1`, the apparent inhibition (interference) is -18.9%.
Consider `CCOC(=O)C1=C(C)c2ccccc2OC1(C)C(=O)OCC` (stereo not drawn), for which the apparent inhibition (interference) is -21.7%.
For the compound `O=C(CNC(=O)C(c1ccccc1)c1ccccc1)N/N=C\c1ccc2c(c1)OCO2`, the apparent inhibition (interference) is -8.18%.
Take `CCC(=O)Nc1ccccc1N1CCN(S(C)(=O)=O)CC1`: the apparent inhibition (interference) is -13.4%.
Next, `C=Cc1ccc(C(=O)N2CCCC(CCC(=O)N3CCN(c4ccccn4)CC3)C2)cc1` (stereo not drawn): -12.3%; `CCc1ccc(NC(=O)CS(=O)CC(=O)NCCCc2ccccc2)cc1` (stereo not drawn): -6.8%; `O=C(CCS(=O)(=O)c1ccc(Br)cc1)NCCc1ccc(Cl)cc1`: -10.1%.
For `Cc1ccc(NC(=O)COc2ccc(/C=N\NC(=O)c3cccnc3)cc2)cc1C`, the apparent inhibition (interference) is -15.6%.
Take `O=C(CCNC(=O)c1ccccc1)NN=Cc1ccc(Br)o1`: the apparent inhibition (interference) is -15.3%.
Next, `O=C(NN1C(=O)C2C3C=CC(O3)C2C1=O)c1ccccc1` (stereo not drawn): -7.63%.
On to `COc1ccc(Cc2nnc(NC(=O)Cc3cccs3)s2)cc1`, for which the apparent inhibition (interference) was -7.35%.
For `CCCCSc1nnc(-c2ccc(C)cc2)o1`, the apparent inhibition (interference) is -17.8%.
`CSc1ccc(/C=N/NC(=O)c2cccc(Cl)c2)cc1`: the apparent inhibition (interference) was -14.2%.
For the compound `Cc1oc2c(C)c3oc(=O)c(CC(=O)N[C@@H](CC(C)C)C(=O)N[C@@H](Cc4ccccc4)C(=O)O)c(C)c3cc2c1C`, the apparent inhibition (interference) was -9.01%.
In the case of `O=C(c1cc2c(s1)CCC2)N1CCN(c2ccccc2)CC1`, the apparent inhibition (interference) was -15.9%.
With `COc1ccc(S(=O)(=O)c2c[nH]c(=S)[nH]c2=O)cc1Cl`, the apparent inhibition (interference) was -5.98%.
As for `COCCCn1c(Cc2csc(Nc3cccc(Cl)c3)n2)nnc1SCC(=O)OC1CCCCC1`, the apparent inhibition (interference) was -7.61%.
Next, `C=CC1C(OC2OC(CO)C(O)C(O)C2O)OC=C(C(=O)OC)C1CC1CC(=O)CC(CC(=O)CCc2ccc(O)cc2)O1` (stereo not drawn): -16.9%; `COC(=O)c1ccc(-c2c(-c3ccccc3)ncc3cc(OC)c(OC)cc23)cc1`: -3.78%.
As for `CCOc1ccc2nc(N(CCCN(C)C)C(=O)c3ccc(C(=O)c4ccccc4)cc3)sc2c1`, the apparent inhibition (interference) was -0.21%.
For the compound `COc1cc(/C=C/C2=CC(C)(C)NC(=S)N2)cc(OC)c1OC`, the apparent inhibition (interference) was -12%.
`COC(=O)CNC(=O)C(CCSC)NC(C)=O` (stereo not drawn): the apparent inhibition (interference) was -13.1%.
To `COc1cc(SC)ccc1C(=O)NNC(=O)C1COc2ccccc2O1` (stereo not drawn) belongs -1.3%.
As for `COC(=O)C[n+]1cccc2ccccc21`, the apparent inhibition (interference) was -9.28%.
Regarding `CC1=NN(C(=O)CCc2ccccc2O)C(O)(C(F)(F)F)C1` (stereo not drawn), the apparent inhibition (interference) was -14%.
Consider `Cc1c(Cl)cnc(NC(=O)COC(=O)c2ccc(S(=O)(=O)NCc3ccco3)cc2)c1Cl`, for which the apparent inhibition (interference) was -10.4%.
To `O=C(COc1ccc(-n2cnnn2)cc1)Nc1ccccc1Cl` belongs -15.1%.
To `COc1ccc(N2CCN(C(=O)CSc3nc4cc(OC)c(OC)cc4cc3C#N)CC2)cc1` belongs -7.08%.

Values taken from PubChem BioAssay AID540313 (Sanford-Burnham Center for Chemical Genomics, 2011).
